The record followed here is the OligoGym collection.
Also: reference of the scale not given here.

The target in one experiment is LITAF. Nature of the experiment: pooled miR-30 sensor sort-seq; sequence = guide strand. The following applies: shRNA.
TAATGGTCCACGTCCTGCAGGG returned a sensor-assay potency score (higher = more potent) of -0.698.

As to TATAGGACAGCTGACTCACGAT, the sensor-assay potency score (higher = more potent) is -0.462.

Sequence ATAACTGTTAACAGCCACTGTC had a sensor-assay potency score (higher = more potent) of -0.861.

AATAACTGTTAACAGCCACTGT returned a sensor-assay potency score (higher = more potent) of -0.0828.

Take ACAGTAATGGTCCACGTCCTGC: the sensor-assay potency score (higher = more potent) is -1.32.

Regarding TTATAGGACAGCTGACTCACGA, the sensor-assay potency score (higher = more potent) turned out to be 0.0157.

TTGCAGGAAGGACAACACATTT: the sensor-assay potency score (higher = more potent) is -1.76.

Sequence TGACTCACGATCATCTTGTTGC had a sensor-assay potency score (higher = more potent) of -0.0822.

Consider TAACAGCCACTGTCTCTTCATA, for which the sensor-assay potency score (higher = more potent) was -1.19.

Sequence TTAACAGCCACTGTCTCTTCAT registered a sensor-assay potency score (higher = more potent) of -0.139.

For the sequence TAACTGTTAACAGCCACTGTCT, the sensor-assay potency score (higher = more potent) is -0.461.

The sequence TAATTGGATTGTTATTGGGGAT returned a sensor-assay potency score (higher = more potent) of -0.833.

Another experiment concerns the target LMO4. Described as above. As to conditions: shRNA.
Consider TAACCTAATGTAGTCATTTCTG, for which the sensor-assay potency score (higher = more potent) is -0.956.

With TAAGATGATACACATTGCCTTG, the sensor-assay potency score (higher = more potent) was -0.884.

The sequence TCACTCGCAGGAATCGACTGTC yielded a sensor-assay potency score (higher = more potent) of 0.214.

TTCACTCGCAGGAATCGACTGT: the sensor-assay potency score (higher = more potent) worked out at 0.156.

Regarding TAGAGCATGTAAAACACTTAAG, the sensor-assay potency score (higher = more potent) is -1.33.

TAAACTGCCATTGATGTAGTGA returned a sensor-assay potency score (higher = more potent) of 0.368.
